According to ChEMBL document CHEMBL1157539, “Thousands of chemical starting points for antimalarial lead identification” (Nature, 2010):

Tested on: Plasmodium falciparum
Experiment: GSK_TCMDC: Inhibition of Plasmodium falciparum Dd2 in whole red blood cells, using parasite LDH activity as an index of growth. Test compounds present at 2uM
Type: functional

Structure (SMILES)	Inhibition
COc1cc2nc(N3CC(C)N(C(=O)Cc4ccc(-c5ccccc5)cc4)C(C)C3)nc(N)c2cc1OC (stereo unspecified)	12%
O=C(Nc1ccc(OC2CCN(Cc3ccsc3)C2)c(Cl)c1)c1ccc2ncccc2c1.O=C(O)C(F)(F)F (stereo unspecified)	10%
O=C(c1cccs1)N1CCN(c2ccc([N+](=O)[O-])c(NC3CC3)c2)CC1	95%
Cn1c(NCc2cc(F)cc3c2OCOC3)nc2cc(Nc3ccnc(Nc4cccc(CS(C)(=O)=O)c4)n3)ccc21	100%
Cc1cc(Nc2ccncc2)n2nc(C)c(-c3ccccc3Cl)c2n1	93%
COc1cc2nc(SCC(C)C)n(CCCn3ccnc3)c(=N)c2cc1OC	78%
CN1CCN(c2ccc(Nc3c4ccccc4nc4ccccc34)cc2)CC1	94%
COc1cc2nc(-c3ccccc3)nc(N3CCN(C(=O)c4ccco4)CC3)c2cc1OC	87%
COc1cccc(NC(=O)NC2CCN(c3ccnc(Nc4cc(OC)c(OC)c(OC)c4)n3)C2)c1 (stereo unspecified)	57%
CC[C@H](C)[C@H](NC(=O)[C@H](CC1CCCCC1)[C@H](CC)N(O)C=O)C(=O)Nc1ccccn1	95%
Cc1ccc(NC(=O)N2CCCN(CCCCCNC(=O)/C=C/c3ccc(Cl)c(Cl)c3)CC2)cc1C	4%
CS(=O)(=O)c1ccc(CNCc2ccc(-c3ccc(-c4nc5cc(F)ccc5[nH]4)s3)cc2)cc1.O=C(O)C(F)(F)F	97%
Cc1cc(N[C@@H](CC(C)C)C(=O)NCCOc2ccccc2)nc(NCC2CCCCC2)n1.O=C(O)C(F)(F)F	53%
COc1ccccc1CCNC(=O)c1cnc(N2CCN(c3ccncc3)CC2)c(Cl)c1.O=C(O)C(F)(F)F	54%
CCC(C)NS(=O)(=O)c1ccc2nc(Nc3ccc(C)c(Cl)c3)n(C(C)C(C)C)c2c1 (stereo unspecified)	98%
Cc1ccc(CN2CCCN(Cc3cccc(NC(=O)c4cc5ccccc5s4)c3)CC2)cc1.O=C(O)C(F)(F)F	28%
Cl.O=c1cc(NCCCNCc2ccc(C(F)(F)F)s2)[nH]c2ccccc12	68%
COc1ccc(C[C@H](N)C(=O)N[C@H]2[C@@H](O)[C@H](n3cnc4c(N(C)C)ncnc43)O[C@@H]2CO)cc1 [PUROMYCIN]	100%

Structure (SMILES)	Inhibition
COc1ccc(Cl)cc1NC(=O)C(C)N1CCN(S(=O)(=O)c2ccccc2F)CC1 (stereo unspecified)	66%
NCCCNc1ccnc2cc(Cl)ccc12	25%
CC(=O)Nc1cccc(C(=O)Nc2ccc(-c3cccc(-c4nc5cc(F)ccc5[nH]4)c3)cc2)c1	8%
Cl.Oc1ccc(Nc2nc(NCC3CCCO3)c3ccccc3n2)cc1 (stereo unspecified)	57%
CCOc1cc(C(=O)Nc2ccc3nc(N(CC)CC)cc(C)c3c2)cc(OCC)c1OCC	9%
Clc1ccc(OCc2ccccc2)c(-c2nc(-c3nc4ccc(Cl)cc4[nH]3)cs2)c1	60%
Br.COc1cc(OCCCCCCON2C(=N)N=C(N)NC2(C)C)cc(OC)c1OC	93%
Cc1cc(N[C@@H](Cc2ccccc2)C(=O)NCc2cccc(F)c2)nc(NCCc2cccnc2)n1.O=C(O)C(F)(F)F	40%
C=CCn1c(Sc2ccc(C#N)c([N+](=O)[O-])c2)nnc1-c1cc(OC)cc(OC)c1	84%
COc1cc(F)c2nccc([C@@H](O)CN3CCC(NCc4ccc5c(n4)NC(=O)CS5)CC3)c2c1	25%
O=C(N[C@@H](CC1CCCCC1)C(=O)NCCc1ccc(Cl)c(Cl)c1)c1ccc(O)c(-c2ccc(Cl)c(Cl)c2)c1	99%
Cc1cccc(-c2nc3cc(NC(=O)c4ccc([N+](=O)[O-])o4)ccc3o2)c1	73%
CCN(c1ccc(F)cc1)S(=O)(=O)c1cc(Br)cc2c1N(C(=O)C1CC1)CC2	79%
O=C(O)C(F)(F)F.O=C1CCCN1CCCNCc1ccc(-c2ccc(-c3nc4cc(F)ccc4[nH]3)s2)cc1	91%
Cn1c(Nc2cc(C(C)(C)C)on2)nc2cc(Nc3ccnc(Nc4ccc(CS(C)(=O)=O)cc4)n3)ccc21	68%
CCCCCCNC(=O)C1Cc2c([nH]c3ccc(C)cc23)C2(CCN(Cc3ccccc3)CC2)N1 (stereo unspecified)	25%
COc1cccc(NC(=O)Nc2ccc(C)c(-c3ccc(C(=O)Nc4ccncc4)cc3)c2)c1	64%
CCCN(C(=O)c1ccccc1C)c1nnc(-c2ccccc2C)s1	65%
